Many of the other results were omitted from the sample, so hits are more common in it than they were.
Shiga toxin inh – A qHTS for Small Molecule Inhibitors of Shiga Toxin | inhibition, % at 38.7 µM | 290,000 compounds, 9.2% hits | AID 2315, 2010 | Vero cells, Shiga toxin protein synthesis inhibition reporter; in the data active means inhibition mostly above about 28%, no sharp cut-off; inactive means mostly below about 43%; further: 0% is about no effect
AMA1-RON2 inh – qHTS for Inhibitors of AMA1-RON; Towards Development of Antimalarial Drug Lead: Primary Screen. Plasmodium falciparum AMA1 (3D7) - RON2 peptide interaction. AlphaScreen AMA1-biotinylated RON2 peptide binding. Potency, µM (titrated, usually from 58.2 µM), without a hit: at the highest dose activity change, negative = inhibition, hits mostly inhibitors. 360,000 compounds, 0.2% hits. AID 720542, 2013;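 further: potency means the concentration at half of the fitted maximal effect; 0% = vehicle wells and -100% = peptide control; nearly all actives have a fitted effect of over 45% in size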
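AMA1 (3D7) with his tag at 25 nM final met compounds first, then biotinylated RON2 peptide at 25 nM; detection used donor plus acceptor beads, 10 µg/mL apiece, read by AlphaScreen after 30 min at room temperature.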
CHX counter – Cycloheximide Counterscreen for Small Molecule Inhibitors of Shiga Toxin | cell reporter, cycloheximide protein synthesis inhibition counterscreen | max response, % | 300,000 compounds, 12% hits | AID 2314, 2010; in the data active means max response mostly above about 13%, no sharp cut-off; inactive means mostly below about 14%; further: read at 38.3 µM for the half of the compounds with a filed dose; 0% is about no effect
SARS PLpro yeast – qHTS of Yeast-based Assay for SARS-CoV PLP; AID 485353, 2010; S. cerevisiae expressing SARS-CoV PLpro, growth rescue; Potency, µM (doses to about 32.9 µM), without a hit: at the highest dose activity, positive = growth rescue, most hits filed as activators; 330,000 compounds, 0.19% hits; calls by dose curve; further: potency means the concentration at half of the fitted maximal effect; 0% is about no effect; nearly all actives have a fitted effect of over 55% in size
AmpC inh no detg – qHTS Inhibitors of AmpC Beta-Lactamase (assay without detergent); AID 485341, 2010; Potency, µM (series often up to 57.1 µM), inactives show at the top dose activity change, negative = inhibition, usual class: inhibitors; 330,000 compounds, 0.52% hits; AmpC nitrocefin hydrolysis, absorbance 480 nm, 0.0001% Triton;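 further: potency means the concentration at half of the fitted maximal effect; plate controls were no compound for no effect and no enzyme for full effect; nearly all actives have a fitted effect of over 20% in size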
Target sequence (P00811 whole entry, looked up): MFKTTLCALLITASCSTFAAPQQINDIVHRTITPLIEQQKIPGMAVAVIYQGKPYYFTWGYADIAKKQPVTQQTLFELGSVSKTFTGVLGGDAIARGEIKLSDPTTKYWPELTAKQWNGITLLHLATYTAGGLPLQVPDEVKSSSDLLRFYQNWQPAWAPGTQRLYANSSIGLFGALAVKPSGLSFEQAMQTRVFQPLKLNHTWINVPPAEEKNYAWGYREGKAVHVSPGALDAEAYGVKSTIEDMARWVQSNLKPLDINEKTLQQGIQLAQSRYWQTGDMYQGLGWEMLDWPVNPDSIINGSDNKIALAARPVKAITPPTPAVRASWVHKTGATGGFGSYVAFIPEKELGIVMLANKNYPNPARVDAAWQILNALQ
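20 mM phosphate pH 7.0 + 0.01% (detergent screen) or 0.0001% Triton X-100; 5.3 nM AmpC reagent; cpd preinc 15 min RT; nitrocefin (800 uM stock) to start; A480 q20 s × 4 min; Activity was normalised to no-enzyme and no-compound control wells.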
AmpC detergent – qHTS Inhibitors of AmpC Beta-Lactamase (assay with detergent); P00811; AmpC hydrolysis of nitrocefin, absorbance 480 nm, 0.01% Triton; Potency, µM (top dose mostly 114 µM), without a hit: at the top dose activity change, negative = inhibition, usual class: inhibitors; 370,000 compounds, 0.041% hits;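 further: potency means the concentration at half of the fitted maximal effect; 0% = no-compound wells and -100% = no-enzyme wells; nearly all actives have a fitted effect of over 25% in size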
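20 mM phosphate pH 7.0 + 0.01% (detergent screen) or 0.0001% Triton X-100; 5.3 nM AmpC reagent; cpd preinc 15 min RT; nitrocefin (800 uM stock) to start; A480 q20 s × 4 min; Activity was normalised to no-enzyme and no-compound control wells.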
Starred values were filed as active, the others as inactive; ? = inconclusive; / = not tested or not shown; [ ] = remark or other dose. Unless noted, the call rests on the fitted dose curve; in most records, active means well fitted curve in the direction sought with a large enough effect; inconclusive means small, poorly fitted or top-dose-only effect, or another doubt; inactive means no such curve, though single readings can be large; an effect the other way counts as inactive or inconclusive.

SMILES	Shiga toxin inh	AMA1-RON2 inh	CHX counter	SARS PLpro yeast	AmpC inh no detg	AmpC detergent
Cc1ccccc1NC(=O)COC(=O)c1ccc(S(C)(=O)=O)c([N+](=O)[O-])c1	11.3	15.2%	13.5*	0.7%	-10.8%	-8.7%
Cc1ccc(-n2ncc3c(N4CCN(C)CC4)ncnc32)cc1	/	/	/	/	/	-5.0%
O=C1NC[C@H](CCCCN2C[C@H](Cc3ccccc3)N(CCC3CCCCC3)C(=O)C2=O)N(CCc2ccccc2)C1=O	/	9.0%	/	/	/	/
Cc1ccc(C(=O)NCc2ccccc2)c(F)c1F	64.7*	5.0%	13.7	0.0%	-11.8%	-0.1%
Cc1ccc(NC(=O)N2CCCCCC2)c(C)c1	62.2*	-5.3%	49.8*	1.3%	-9.3%	?
O=C(NCCN1CCOCC1)c1noc2c1CCc1ccccc1-2	70.7*	5.0%	49.2*	-0.8%	1.5%	-6.0%
CCN(CC)C(=O)COc1ccc(/C(C)=N/NC(=O)c2ccccc2O)cc1	46.2	-16.9%	28.4*	16.9%	-35.8%	-9.6%
C/C(N)=C(/C#N)C(=O)CSc1ccccc1F	94.0*	6.2%	34.5*	0.8%	-34.4%	2.3%
C=CCn1c(O)c(/C(C)=N/NC(=S)Nc2ccccc2)c(=O)[nH]c1=O	59.9*	87.9%	27.0*	-0.4%	-40.7%	-5.1%
Cc1ccc(Nc2cc(C)nc3nc(C)nn23)c(C)c1	-7.9	0.0%	-0.8	4.8%	1.3%	?
Cc1ccc(CNC(=O)Nc2ccccc2)cc1	123.4*	8.6%	33.3*	-4.6%	-33.7%	6.8%
O=C(Oc1ccc[nH]c1=O)c1ccccc1	/	2.9%	/	/	/	/
CCCn1nnc(NC(=O)c2ccc(Cl)cc2Cl)n1	112.9*	123.8%	45.0*	-2.8%	-6.8%	15.9%
Cc1ccc(C)c(CNC(=O)Nc2ccccc2)c1	74.3*	3.7%	30.5*	/	-8.2%	-4.2%
Fc1ccc(OCc2nnc(-c3ccccc3Br)o2)c(Cl)c1	108.7*	7.8%	15.1*	-6.8%	-31.9%	-4.7%
O=C(c1ccccc1)c1nn(-c2ccccc2)c(=O)cc1C(F)(F)F	26.6	-5.1%	17.0*	1.9%	-1.2%	-2.4%
CCNc1oc(-c2ccc(COc3ccc(Cl)cc3)o2)nc1C#N	/	/	/	/	/	16.6%
COc1ccc(/C=C2\SC(=S)N(CCCC(=O)Nc3ccc(O)cc3)C2=O)cc1	51.1*	-7.6%	35.2*	-0.3%	52.9%	-0.2%
COc1cccc(C(=O)Cn2c(NCCO)nc3ccccc32)c1	18.6	-13.5%	-4.3	2.4%	-15.8%	-0.2%
O=C(NCc1ccncc1)Nc1cccc(Cl)c1	13.0	3.1%	15.8*	-4.6%	-35.5%	?
CC1CCN(C(C(=O)O)c2ccccc2)CC1 (centres undefined)	-15.7	-7.1%	6.9	-4.4%	-0.2%	0.6%
O=C(Nc1ccc(Oc2cccnc2)cc1)c1ccccc1Cl	1.9	4.6%	27.5*	-16.8%	-21.0%	-2.7%
c1nnc(NC2=NCCC2)s1	-14.1	8.3%	-0.8	4.3%	-10.6%	?
N#CCOc1coc(CN2CCN(c3cccc(Cl)c3)CC2)cc1=O	-10.8	-4.3%	11.3	-7.9%	0.7%	?
O=C(O)c1cccc(NC(=S)NC(=O)c2cccc(OCc3ccccc3)c2)c1	38.5*	110.3%	14.4*	-0.4%	-45.1%	10.6%
O=C(Cc1ccccc1F)NCC(=O)Nc1ccccc1Br	-5.1	-16.1%	7.9	4.5%	20.3%	-0.3%
c1ccc2c(-c3cn4ccccc4n3)c[nH]c2c1	141.6*	/	43.2*	-2.6%	-29.4%	-3.9%
